An excerpt weighted towards active compounds, which were near 7.4% of everything screened.
NPC1 promoter act – qHTS Assay for NPC1 Promoter Activators; 320,000 tested, 2.4% active; AID 485313, 2010; Potency, µM (series often up to 9.22 µM), inactives show top-dose activation, usual class: activators; Huh7 NPC1 promoter luciferase reporter, 24 h; further: % of control where 0% means no effect; nearly all actives have a fitted effect of over 60% in size
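Luciferase expression driven by the NPC1 promoter was measured in stably transfected Huh7 cells after a 24 h compound incubation, using a luciferase reagent and a luminescence read.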
SMN2 splice up – qHTS Assay for Enhancers of SMN2 Splice Variant Expression; HEK293 SMN2-luciferase splicing reporter, luminescence, 30-36 h; Potency, µM (highest dose often 46.1 µM), for inactives: top-dose activity change, positive = activation, actives largely listed as activators; 210,000 tested, 2.8% active; further: % of control where 0% means no effect; nearly all actives have a fitted effect of over 55% in size
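qHTS luciferase splicing reporter: luminescence rises when SMN2 exon 7 is included in transfected HEK293 cells. Compound exposure lasted 30-36 h at 37C, with 4.5 mM final sodium butyrate as control, followed by a ONE-Glo read.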
FLuc counter – qHTS profiling assay for firefly luciferase inhibitor/activator using purifed enzyme and Km concentrations of substrates (counterscreen for miR-21 project); Luciferin 4-monooxygenase (Photinus pyralis), P08659; Potency, µM (doses to about 57.5 µM), inactives show top-dose activity change, negative = inhibition, usual class: inhibitors; purified FLuc, Km substrates, luminescence inhibition; 360,000 tested, 6.9% active;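 further: plate controls were vehicle for no effect and reference inhibitor for full effect; nearly all actives have a fitted effect of over 55% in size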
Target sequence (P08659 whole entry, looked up): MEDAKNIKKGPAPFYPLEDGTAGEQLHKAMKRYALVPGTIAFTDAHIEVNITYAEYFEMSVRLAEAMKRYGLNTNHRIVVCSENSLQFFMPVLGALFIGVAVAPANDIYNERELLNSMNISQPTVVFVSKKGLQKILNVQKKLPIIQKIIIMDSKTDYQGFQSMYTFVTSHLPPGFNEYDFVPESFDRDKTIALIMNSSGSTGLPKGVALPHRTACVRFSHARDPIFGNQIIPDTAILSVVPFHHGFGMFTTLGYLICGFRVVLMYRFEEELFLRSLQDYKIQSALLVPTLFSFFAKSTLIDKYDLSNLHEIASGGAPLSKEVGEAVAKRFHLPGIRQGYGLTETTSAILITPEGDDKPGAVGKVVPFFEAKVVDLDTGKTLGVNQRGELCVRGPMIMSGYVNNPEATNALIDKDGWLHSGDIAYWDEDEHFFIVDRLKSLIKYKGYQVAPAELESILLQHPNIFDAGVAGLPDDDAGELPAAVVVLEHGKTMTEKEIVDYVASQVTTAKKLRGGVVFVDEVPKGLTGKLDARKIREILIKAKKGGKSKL
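Purified P. pyralis luciferase (10nM final) with 10uM D-luciferin and 10uM ATP (Km levels) in 50mM Tris acetate pH 7.5, 10mM Mg acetate, 0.01% Tween-20, 0.05% BSA; qHTS 6-point titration, ~60 µM downward; luminescence read.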
ELG1 genotoxic – qHTS screen for small molecules that induce genotoxicity in human embryonic kidney (HEK293T) cells expressing luciferase-tagged ELG1; Potency, µM (highest dose often 46 µM), for the others: top-dose activity change, positive = activation, actives largely listed as activators; 330,000 tested, 1.3% active; HEK293T ELG1-luciferase reporter, luminescence, 16 h; AID 504466, 2011; further: % of control where 0% means no effect; nearly all actives have a fitted effect of over 60% in size
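Reporter readout depends on ELG1 protein level, which increases with genetic stress. After 16 hr compound exposure at 37 °C, luciferase activity was quantified using ONE-Glo.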
Rab9 prom act – qHTS Assay for Rab9 Promoter Activators; 320,000 tested, 2.8% active; Huh7 Rab9 promoter-luciferase reporter, luminescence, 24 h; Potency, µM (top dose mostly 9.22 µM), inactives show at the top dose activation, negative = inhibition, most hits filed as activators; further: % of control where 0% means no effect; nearly all actives have a fitted effect of over 60% in size
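Luminescence read-out: Huh7 cells stably expressing Rab9-luciferase, treated 24 h with compound at 37 °C, then lysed with luciferase reagent for 10 min at ambient before reading.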
Active calls of the source: *; ? = inconclusive; . = no result given; [ ] = dose if it differs, or a comment. The call rests on the fitted dose curve; in most records, active means well fitted curve in the direction sought with a large enough effect; inconclusive means small, poorly fitted or top-dose-only effect, or another doubt; inactive means no such curve, though single readings can be large; an effect the other way counts as inactive or inconclusive. Potency means the concentration at half of the fitted maximal effect.

SMILES | NPC1 promoter act | SMN2 splice up | FLuc counter | ELG1 genotoxic | Rab9 prom act
COc1cc(OC)cc(C(=O)Nc2cc3c(cc2N2CCOCC2)n(C)c(=O)n3C)c1 | . | 22% | 0% | . | .
CCCn1ccc2c(OCC(=O)Nc3ccccc3C(=O)OCC)cccc2c1=O | . | . | -1% | . | .
O=C(NC1CCCC1)c1cc2cc(Br)ccc2o1 | 3.2µM* | . | 11µM* | ? | 2.8µM*
O=C(N/N=C/C1CC=CCC1)c1ccc(Cl)cc1O (stereo not drawn) | 2% | 26% | 19µM* | 2% | 3%
Cc1ccc(C2CCN(C(=O)Nc3ccc(C)c(C)c3)C2)cc1 (stereo not drawn) | . | . | 12µM* | . | .
c1ccc2c3c(cc(N4CCOCC4)c2c1)OC1(N2CCOCC2)CCCCC1O3 (stereo not drawn) | 1% | 22µM* | 0% | -15% | 3%
CCc1cccc(-n2nnc(S(=O)(=O)c3ccc(OC)cc3)c2C)c1 | . | -62% | 5% | . | .
Cc1c(C(=O)NCc2ccco2)sc2nc(-c3ccccc3)cn12 | ? | 11% | 17µM* | ? | ?
O=C(Nc1nnc(-c2cc(Cl)ccc2Cl)o1)c1ccco1 | 16% | . | 6µM* | ? | 19%
Cc1cccc(CNc2ncnc3ccc(-c4ccc5c(ccn5C)c4)cc23)c1 | -3% | . | ? | . | -5%
CCc1ccc(C2c3c(-c4ccccc4O)n[nH]c3C(=O)N2Cc2ccncc2)cc1 (stereo not drawn) | . | -6% | -18% | . | .
CC(=O)Oc1ccc2cc(-c3ccccc3)c(=O)oc2c1 | 4µM* | . | 2.4µM* | ? | ?
NC(=O)c1ccc(-c2noc(-c3ccccc3F)n2)cc1 | 0.32µM* | . | 3µM* | ? | 0.32µM*
COc1ccc(C(=O)COC(=O)c2cccc(NC(=O)c3ccc(OC)c(OC)c3)c2)cc1 | . | -2% | 0.6µM* | . | .
COc1ccc(/C=C2\Oc3ccccc3C2=O)cc1 | . | . | . | 2.3µM* | .
COC(=O)N[C@@H](/C=C/c1ccccc1)/C(C(=O)OC)=C(\C)NCc1ccccc1 | . | 5% | . | . | .
Cc1nn(-c2ccccc2)c(Cl)c1/C=N/NC(=O)c1ccn[nH]1 | 0.22µM* | . | 0.76µM* | 8.2µM* | 1.1µM*
COc1ccc(-c2cc(C(=O)N/N=C(\C)c3cccnc3)c3ccccc3n2)cc1 | ? | . | 0.67µM* | ? | ?
CCOC(=O)c1c(C)[nH]c(C)c1S(=O)(=O)N1CCCC(C(=O)Nc2cc(C)ccc2C)C1 (stereo not drawn) | . | . | 2% | . | .
COc1ccc(C(=O)CCC(=O)O)cc1 | 1% | -14% | 4% | 6% | -8%
CCOc1ccc(CCNC(=O)c2ccc3nc(N4CCC(C)CC4)sc3c2)cc1OCC | . | -14% | -13% | . | .
CCCSc1nnc(Nc2ccccc2C)s1 | 28% | ? | 19µM* | ? | 2.8µM*
Cc1ccc2c(n1)sc1c(=O)n(-c3cccc(C(F)(F)F)c3)nnc12 | . | . | -11% | . | .
Cc1cccc(NC(=O)CSc2cn(CC(=O)N3CCC(C)CC3)c3ccccc23)c1C | . | . | -13% | . | .
CCOc1ccccc1CSc1nc2ccccc2[nH]1 | -1% | -8% | ? | -1% | -4%
SMILES | NPC1 promoter act | SMN2 splice up | FLuc counter | ELG1 genotoxic | Rab9 prom act
Cc1cn2c(=O)c(S(=O)(=O)NCc3ccccc3Cl)c(C)nc2s1 | . | . | -6% | . | .
COc1ccc(C2c3c(n(C)c4ccccc34)C(=O)N2CC(=O)Nc2cccc(Cl)c2C)cc1 (stereo not drawn) | . | . | 3% | . | .
C/C(=N\Nc1nc(C)cc(-c2ccccc2)n1)c1ccc(C)o1 | -6% | -40% | ? | -7% | -15%
CCC1SC(=Nc2cccc(C)c2)NC1=O (stereo not drawn) | 0% | . | -9% | 3% | 0%
O=C(CCN1C(=O)/C(=C\c2ccco2)SC1=S)Nc1ccc(C(=O)O)c(O)c1 | 0% | . | 11µM* | 0%[9.26 µM] | -1%
CC[C@H](C)[C@@H](NC(=O)O[C@@H]1Cc2cc(OC)ccc2O[C@H]1c1cccc(OC)c1)C(=O)OC | . | -2% | . | . | .
COc1ccc(-c2cccc(NS(=O)(=O)c3ccc([N+](=O)[O-])cc3)c2)nn1 | 3% | . | 2% | 1% | 3%
O=C(Nc1ccc2oc(-c3cccc4ccccc34)nc2c1)c1ncn[nH]1 | ? | ? | ? | ? | 2.8µM*
Cc1ccc(-c2cc(C(=O)N/N=C/c3c[nH]c4ccccc34)n[nH]2)o1 | 9% | 5% | 11µM* | -7% | 0%
CN1CCN(C(=O)c2cc(-c3cccc(Cl)c3)on2)CC1 | ? | . | ? | 11% | 6.3µM*
Cc1cc(Nc2ccc(C)c(C)c2)n2cnnc2n1 | . | 1% | -14% | . | .
CCOC(=O)C1CCC(CN(Cc2cccc(Br)c2)S(=O)(=O)c2ccc(C)cc2)CC1 (stereo not drawn) | . | . | -6% | . | .
Cn1ccsc1=NC(=O)c1cccc(OC(F)F)c1 | 3.5µM* | . | 15µM* | ? | ?
CCOc1ccc(NC(=O)Nc2ccc3nccnc3c2)cc1 | 0% | -22% | 19µM* | -12% | 5%
COC(=O)c1c(-c2cccs2)csc1NC(=O)c1cccnc1 | 28% | -1% | 17µM* | 6% | ?
COc1ccc(C(=O)N2CCC(c3nc(-c4ccc(S(=O)(=O)N5CCCC5)cc4)no3)CC2)cc1 | . | 3% | -3% | . | .
Cc1ccc(C(C(=O)NC2CCCCC2)N(Cc2cccnc2)C(=O)C2COc3ccccc3O2)o1 (stereo not drawn) | ? | 17% | 9% | -6% | 1.3µM*
O=C(O)c1ccc(Cn2nnc3sc4c(c3c2=O)CCCC4)cc1 | 29% | 5% | 13µM* | ? | ?
COc1ccc(S(=O)(=O)CCc2nc3ccccc3s2)cc1 | 2% | 0% | 1% | -7% | -11%
CC(=O)NCCOc1cccc(OCCNC(C)=O)c1 | -1% | -14% | 2% | 0% | 2%
CCCc1cc2c(OC(=O)CC)c(-c3ccc(C(=O)OCC)o3)c(=O)oc2cc1OC | 2% | 9% | 24µM* | 0% | -6%
CC(=O)OC(C)C | . | -6% | . | . | .
NC(=O)c1c(NC(=O)c2ccccc2C(=O)O)sc2c1CCCC2 | 2% | . | 17µM* | -6% | 5%
Cc1cc(Nc2ccccc2O)c2ccccc2n1 | 0% | . | 0% | -2% | -2%
CCOc1ccc(CCNC(=O)c2cc3c(=O)oc4ccc(C)cc4c3s2)cc1OCC | . | -9% | 3% | . | .
CC1Cc2ccccc2N1C(=O)CSc1ncc(-c2ccc(F)cc2)n1C (stereo not drawn) | 3.5µM* | 13µM* | 1.9µM* | ? | 1.1µM*
COC(=O)c1ccc(/C=N/NC(=O)c2cccc(F)c2)cc1 | 2µM* | 14µM* | -66% | ? | 3.2µM*
COc1cccc(-c2nc(-c3ccc(NC(=O)Cc4ccccc4OC)cc3)no2)c1 | 0% | 15% | ? | -18% | -6%
Cc1ccc(SCC(=O)Nc2nccs2)cc1 | ? | 10% | ? | ? | ?
O=C(Nc1sc2c(c1C(=O)O)CCC2)c1ccccc1 | 26% | 10µM* | 15µM* | 23% | ?
